# HP1b chromo inh: HTS for Inhibitors of HP1-beta Chromodomain Interactions with Methylated Histone Tails; Chromobox protein homolog 1 (Homo sapiens), P83916; AlphaScreen HP1-beta / biotin-H3K9me3 peptide binding; Potency, µM (top dose mostly 114 µM), without a hit: at the highest dose activity change, negative = inhibition, actives largely listed as inhibitors; 390,000 tested, 0.56% active; AID 540317, 2011; further: nearly all actives have a fitted effect of over 70% in size
# Target sequence (P83916 whole entry, looked up): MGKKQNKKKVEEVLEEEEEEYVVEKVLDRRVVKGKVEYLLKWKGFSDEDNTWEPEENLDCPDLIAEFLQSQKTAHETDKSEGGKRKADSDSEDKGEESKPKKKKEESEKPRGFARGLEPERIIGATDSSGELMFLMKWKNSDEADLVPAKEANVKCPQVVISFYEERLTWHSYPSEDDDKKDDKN
#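 AlphaScreen: HP1-beta (50 nM) preformed 30 min with biotin-H3(1-18)K9me3 peptide (50 nM) in PBS pH 7.4, 0.01% Tween-20. Compound added for 30 min at RT, then streptavidin donor/nickel chelate acceptor beads (10 ug/mL) for 30 min.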
# Sfp inh: qHTS Assay for Inhibitors of Bacillus subtilis Sfp phosphopantetheinyl transferase (PPTase); 4'-phosphopantetheinyl transferase ffp (Bacillus subtilis), Q9F4F7; Potency, µM, inactives show largest response in the series, negative = inhibition, most hits filed as inhibitors; 310,000 tested, 3.5% active; Biochemical Sfp PPTase activity, qHTS;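 further: the enzyme is Sfp with the accession as filed and its product quenches rhodamine fluorescence; 0% = enzyme reaction without inhibitor and -100% = no enzyme wells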
#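 Step 1, compound plus 15 nM Sfp-PPTase, 15 min, room temperature. Step 2, add rhodamine-CoA (5 uM) and BHQ-2-YbbR (12.5 uM). Step 3, read 525/598 nm fluorescence at 0 and 30 min.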
# PLK1 PBD inh: qHTS for Inhibitors of PLK1-PDB (polo-like kinase 1 - polo-box domain): Primary Screen; Serine/threonine-protein kinase PLK1 (Homo sapiens), P53350; Plk1 PBD binding of FITC phosphopeptide, fluorescence polarization; Potency, µM, for inactives: max response, negative = inhibition, actives largely listed as inhibitors; 360,000 tested, 2.8% active; AID 720504, 2013; further: series mostly up to about 57 µM; on the % scale 0 is the no-effect control and ±100 the full control effect; nearly all actives have a fitted effect of over 65% in size
# JMJD2A Tudor inh: qHTS Assay for Inhibitors of JMJD2A-Tudor Domain; Lysine-specific demethylase 4A (Homo sapiens), O75164; AlphaScreen JMJD2A-Tudor / H3K4me3 peptide binding; 390,000 tested, 4.4% active; Potency, µM (titrated, usually from 114 µM), for the others: at the highest dose activity change, negative = inhibition, usual class: inhibitors; further: on the % scale 0 is the no-effect control and ±100 the full control effect; nearly all actives have a fitted effect of over 50% in size
# G9a block: qHTS Assay for Inhibitors of Histone Lysine Methyltransferase G9a; Histone-lysine N-methyltransferase EHMT2 (Homo sapiens), Q96KQ7; G9a H3K9 monomethylation, AlphaScreen, 2 h; Potency, µM (top dose mostly 102 µM), for the others: at the highest dose activity, negative = inhibition, most hits filed as inhibitors; 350,000 tested, 8.8% active; AID 504332, 2011; further: on the % scale 0 is the no-effect control and ±100 the full control effect; nearly all actives have a fitted effect of over 75% in size
# Target sequence (Q96KQ7 913-1193 limits assumed): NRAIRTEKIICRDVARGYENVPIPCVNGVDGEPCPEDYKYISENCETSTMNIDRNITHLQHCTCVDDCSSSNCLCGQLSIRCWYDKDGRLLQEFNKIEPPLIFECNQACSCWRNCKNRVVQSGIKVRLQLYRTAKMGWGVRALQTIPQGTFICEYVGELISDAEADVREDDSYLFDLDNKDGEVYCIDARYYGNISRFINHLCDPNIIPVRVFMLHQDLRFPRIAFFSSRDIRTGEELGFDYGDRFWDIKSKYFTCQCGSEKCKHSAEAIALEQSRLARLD
#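 Step 1: enzyme (final 20 nM) with compound, 15 min RT. Step 2: substrate peptide 500 nM and SAM 20 uM, 2 h RT. Step 3: anti-H3K9me1 antibody and AlphaScreen beads, 10 min, then plate read.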
# BAZ2B inh: qHTS Assay for Inhibitors of BAZ2B. AlphaScreen BAZ2B-H3K14Ac peptide displacement. 360,000 tested, 4.4% active. AID 504333, 2011. Potency, µM (doses to about 114 µM), inactives show at the highest dose activity change, negative = inhibition, usual class: inhibitors. Bromodomain adjacent to zinc finger domain protein 2B (Homo sapiens), Q9UIF8; further: on the % scale 0 is the no-effect control and ±100 the full control effect; nearly all actives have a fitted effect of over 60% in size
#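 AlphaScreen luminescence quantifies BAZ2B engagement of H3K14Ac peptide; the protein and biotinylated peptide are both at 50 nM final, buffer PBS pH 7.4 with 0.01% Tween-20, all steps at room temperature.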
# Active calls of the source: *; ? = inconclusive; · = no result shown; ! = not confirmed by another sample; [ ] = dose if it differs, or a comment. In the library only some 12% were active in any assay of this set; here they are far more common. The call rests on the fitted dose curve; in most records, active means well fitted curve in the direction sought with a large enough effect; inconclusive means small, poorly fitted or top-dose-only effect, or another doubt; inactive means no such curve, though single readings can be large; an effect the other way counts as inactive or inconclusive. Potency means the concentration at half of the fitted maximal effect.
SMILES,HP1b chromo inh,Sfp inh,PLK1 PBD inh,JMJD2A Tudor inh,G9a block,BAZ2B inh
Cc1cccc(NC(=O)[C@H](Cc2ccccc2)NC(=O)[C@@H]2Cc3ccccc3CN2)c1,24.9%,-4.2%,?,-29.2%,-8.1%[0.0925 µM],?
COc1cccc(C(=O)C(=O)c2cccc(OC)c2OC)c1OC,8.4%[57 µM],·,-5.7%,-18.6%,·,·
Cc1ccc(C)c(S(=O)(=O)N2CCN(Cc3cc4c(cc3O)OCO4)CC2)c1,-29.7%,·,-11.1%,31.6µM*,1.41µM*,39.8µM*
COc1ccc(C2/C(=C(/O)c3ccc(S(=O)(=O)N4CCOCC4)cc3)C(=O)C(=O)N2CCN2CCOCC2)cc1 (centres undefined),-4.1%,9.0%,-4.1%,-11.0%,50.1µM*,?
O=C(CCCc1ccccc1)Nc1ccc(Br)cc1F,7.5%,14.4%,6.7µM*,?,-148.8%,-24.4%
Cc1cc2nnc(SC(C)C)n2c2ccccc12,7.9%,22.3%,1.5%,-18.7%,13.2%[59 µM],4.7%
COc1ccccc1CNC(=O)CN(C)c1nn2c(=O)cc(C)nc2s1,19.8%,·,·,-10.7%,4.1%[59 µM],-0.2%
O=[N+]([O-])c1cccc2c3c([nH]c12)CCCC3,?,17.9%,-2.3%,-29.2%,8.91µM*,?
Cc1ccc(OCC(=O)Nc2cccc(O)c2)cc1C,42.9%,-12.7%,-6.1%,-24.3%,-6.9%[2.33 µM],63.3%
Nc1ccc2cc3ccccc3cc2c1,-2.2%,·,?,?,·,·
Cc1cc(Nc2ccccc2)nc(NCc2ccccc2)n1,2.8%,25.1µM*,-5.2%,-24.5%,2.8%[59 µM],-12.6%
COc1ccccc1NC(=O)Nc1ccc(N2CCOCC2)cc1,-1.2%,-0.7%,-7.5%,?,31.6µM*,-23.9%
CCOC(=O)C1CCN(C(=O)c2cccc(NS(=O)(=O)c3ccc(F)c(F)c3)c2)CC1,21.8%,?,-26.6%,-13.0%,50.1µM*,-20.1%
CC(C)N(Cc1nccn1C)C(=O)CC1C(=O)NCCN1Cc1ccc(F)c(F)c1 (centres undefined),24.6%,-5.8%,-17.2%,-6.2%,39.8µM*,-26.0%
COc1cc(C2/C(=C(\O)c3ccc4c(c3)OCCO4)C(=O)C(=O)N2Cc2ccco2)ccc1O (centres undefined),4.6%,3.7%,-6.6%,-29.0%,50.1µM*,-34.1%
COc1cc2ccccc2cc1C(=O)NC(=S)Nc1cc(C(=O)O)ccc1C,8.9%,-3.9%,?,-24.1%,?,?
Cc1ccccc1-c1nn[nH]n1,26.4%,17.5%,-5.3%,-23.0%,-10.1%,2.0%
NS(=O)(=O)c1ccc(NC(=O)c2cccc(Cl)c2)cc1,-20.9%,9.7%,-3.6%,-17.7%,-3.9%,-3.1%
C/C(=N\Nc1ccc(S(N)(=O)=O)cc1[N+](=O)[O-])c1ccccc1O,-8.5%,2.8%,-3.7%,-20.8%,4.6%[59 µM],-22.2%
CC(=O)c1cccc(NC(=O)c2onc(C)c2Cl)c1,36.8%,25.7%,-3.5%,-4.1%,-24.4%,-14.9%
CCOC(=O)c1sc2ncnc(N3CCN(c4ccc(OC)cc4)CC3)c2c1C,?,?,-9.8%,?,12.6µM*,?
CCCCc1nc2ccn(CC(=O)N(C)C)c(=O)c2n1Cc1ccc(-c2ccccc2-c2nn[nH]n2)cc1,·,50.1µM*,·,·,-8.9%[59 µM],·

# Source: PubChem BioAssay
